Most compounds without a hit are left out; they make up all but 2.3% or so of the library.
GLP-1R agonist = agonists of human GLP-1 receptor; P43220; HEK293 GLP-1R CRE-luciferase, luminescence, 4-6 h; cells express a hypersensitive GLP-1R form; Potency, µM (top dose mostly 45.6 µM), without a hit: at the top dose activation, most hits filed as activators; 380,000 compounds, 0.007% hits; further: % of control where 0% means no effect
Target sequence (P43220 whole entry, looked up): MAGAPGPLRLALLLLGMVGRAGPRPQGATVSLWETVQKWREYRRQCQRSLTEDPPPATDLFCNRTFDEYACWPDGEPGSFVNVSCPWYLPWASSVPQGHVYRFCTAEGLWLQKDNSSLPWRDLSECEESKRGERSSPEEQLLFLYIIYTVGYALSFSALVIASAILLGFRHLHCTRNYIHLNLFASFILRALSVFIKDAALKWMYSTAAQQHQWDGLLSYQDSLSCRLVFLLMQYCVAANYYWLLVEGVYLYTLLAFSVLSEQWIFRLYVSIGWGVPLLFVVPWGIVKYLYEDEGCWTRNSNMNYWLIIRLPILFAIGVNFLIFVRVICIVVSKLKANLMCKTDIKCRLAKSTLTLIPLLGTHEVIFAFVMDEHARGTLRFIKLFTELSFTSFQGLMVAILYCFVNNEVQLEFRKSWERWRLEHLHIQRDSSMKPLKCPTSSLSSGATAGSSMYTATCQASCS
12-LOX inh = blocks human arachidonate 12S-lipoxygenase | Potency, µM (doses to about 108 µM), for the others: at the top dose activity change, negative = inhibition, actives largely listed as inhibitors | 580,000 compounds, 1.1% hits | P18054 | AID 1671190 | purified 12hLO, xylenol orange hydroperoxide absorbance; further: on the % scale 0 is the no-effect control and ±100 the full control effect
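Hydroperoxide product was detected by ferrous iron/xylenol orange as the 573 to 405 nm absorbance ratio. Arachidonic acid at 40 uM (final) was turned over for 30 min at room temperature by 150 nM human 12hLO, pH 7.0 Hepes buffer, after 15 min compound preincubation.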
GLS inh = blocks human kidney-isoform glutaminase activity. O94925. GLS enzymatic activity, qHTS titration. Potency, µM (top dose mostly 45.5 µM), for inactives: at the highest dose activity change, negative = inhibition, usual class: inhibitors. 410,000 compounds, 0.21% hits. AID 624170; further: on the % scale 0 is the no-effect control and ±100 the full control effect
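Read-out is an Amplex red fluorescence increase coupled through glutamate oxidase and HRP, measured before and after 30 min room-temperature incubation. hKGA is in 45 mM KH2PO4 (pH 8.2) with 0.02% Tween-20; glutamine added as 1mM solution.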
GLP1R inv ag = GLP-1 receptor (human) inverse agonism | P43220 | HEK293 GLP-1R CRE-luciferase, luminescence, 24 h; GLP-1R form is constitutively active | Potency, µM (highest dose often 38.3 µM), without a hit: at the top dose activity change, negative = inhibition, hits mostly inhibitors | 410,000 compounds, 1.6% hits; further: on the % scale 0 is the no-effect control and ±100 the full control effect; nearly all actives have a fitted effect of over 55% in size
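HEK293 cells stably co-expressing a cAMP-responsive luciferase reporter and constitutively active GLP-1R were seeded, incubated 12 h, then exposed to compounds for 24 h at 37 C. Luminescence was read 12 min after detection reagent; inverse agonists lower signal.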
PTHR1 agonist = PTHR1 (human) receptor agonism. AID 743266. 410,000 compounds, 0.075% hits. HEK293 GP2 PTHR1 cells, GloSensor cAMP luminescence, 1 h. Potency, µM (doses to about 115 µM), inactives show top-dose activation, usual class: activators; further: nearly all actives have a fitted effect of over 55% in size
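HEK-293-derived GP2 cells expressing PTHR1 and a GloSensor cAMP reporter, 3,000/well, plated overnight, given luciferin plus IBMX (each 0.5 mM as added) for 1 h at 37 °C, then compound for 1 h at 37 °C. Luminescence was read after 15 min at room temperature.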
GRP78 ERSR act = inducers of ER stress response in human glioma cells; Potency, µM, for the others: at the top dose activation, most hits filed as activators; U87-MG GRP78 promoter luciferase reporter, 16 h; 420,000 compounds, 0.02% hits; further: series mostly up to about 76 µM; % of control where 0% means no effect; nearly all actives have a fitted effect of over 35% in size
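Stably transfected U87-MG human glioma cells carrying a GRP78-based luminescent sensor were seeded at 1000 cells/well, pin-dosed with compounds and incubated 16 h. Luciferase reagent was then added, and end-point luminescence was read after 10 min at room temperature.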
* hit, by the source's call; i = inactive; ? = inconclusive; nt = no result given; ! = not active in a repeat; [ ] = dose if it differs, or a comment. The call rests on the fitted dose curve; in most records, active means well fitted curve in the direction sought with a large enough effect; inconclusive means small, poorly fitted or top-dose-only effect, or another doubt; inactive means no such curve, though single readings can be large; an effect the other way counts as inactive or inconclusive. Potency means the concentration at half of the fitted maximal effect.

SMILES	GLP-1R agonist	12-LOX inh	GLS inh	GLP1R inv ag	PTHR1 agonist	GRP78 ERSR act
O=C(O)CN1C(=O)/C(=C\c2cccc(OCc3ccc(F)cc3)c2)SC1=S	-2%	50µM*	2%	-10%	i	0%
O=C(CCc1ccc(O)c(O)c1)N/N=C/c1ccc2c(c1)OCO2	5%	i	?	66%	-60%	22µM*
O=C(Nc1ccc(F)cc1F)c1cc(-c2ccco2)nc2ccccc12	14%	10µM*!	-2%	-20%	-11%	-2%
Cc1ccc(NC(=O)Cn2nc(-c3ccc(Cl)cc3)c3ccccc3c2=O)cc1	nt	-16%	0%	1%	i	nt
COC(=O)CNC(=O)C1CCN(c2ncnc3sc4c(c23)CCCC4)CC1	nt	9%	nt	nt	nt	nt
CC(C)c1nnc(NC(=O)NCC(O)c2ccccc2F)s1 (configuration not stated)	nt	4%	nt	nt	nt	nt
COc1cccc(CC2(CO)CCCN(Cc3cn[nH]c3C3CCCCC3)C2)c1 (configuration not stated)	4%	0%	11%	?	-9%	-7%
CC(C)=CCC/C(C)=C/CC/C(C)=C/CC[C@]1(C)CCc2c(C)c(O)c(C)c(C)c2O1	nt	-4%[12.5 µM]	nt	nt	nt	nt
CCCCOc1ccccc1C1CC(=O)Nc2cc(C)c(C)cc21 (configuration not stated)	nt	5%	-13%	13µM*	-35%	10%
CCNC(=O)c1sc(=S)n(CC)c1N	0%	?	-1%	21%	-6%[57.5 µM]	1%
CCCCOCCCNC(=S)Nc1ccc(S(=O)(=O)N2CCOCC2)cc1	-5%	-16%	7%	?	-68%	-2%
CCN(CC)CCNCc1cc(Br)ccc1OCC(=O)NCc1ccccc1	-3%	28µM*	4%	-15%	i	1%
CCOc1cccc(/C=N/NC(=S)Nc2ccccc2[N+](=O)[O-])c1O	-3%	-24%	11%	?	-30%	-7%
O=c1c2ccccc2c(C=NCCCN2CCOCC2)c(O)n1Cc1ccccc1	19%	-9%	1%	?	-6%[57.5 µM]	1%
Cc1ccc(C(=O)N(Cc2nc3ccccc3c(=O)[nH]2)C2CCCC2)cc1	-10%	-30%	-6%	?	-33%	-4%
COc1ccc(-c2oc3c(OC)c(OC)c(OC)c(O)c3c(=O)c2OC)cc1OC	8%	33%	11%	2.8µM*	-9%	-2%
Cc1ccc(C(=O)NCC(NC(=O)c2ccc(C)nc2)C2CC2)cn1 (configuration not stated)	nt	6%	nt	nt	nt	nt
O=C(Nc1ccnn1C1CCN(Cc2ccc(-c3ccco3)cc2)CC1)C1CC1	nt	11µM*	nt	nt	nt	nt
COc1ccccc1CC(=O)NC(C)C1CC2CCC1C2 (configuration not stated)	nt	-31%	nt	nt	nt	nt
CCn1nc(C(=O)N(C)CCOc2ccccc2C)c2ccccc2c1=O	nt	2%	nt	nt	nt	nt
COc1cc(SC)ccc1C(=O)Nc1ccc(Cl)cn1	-3%	2%	-7%	2.2µM*	-93%	-13%
Cc1cc2nn(-c3ccc(Cl)cc3)nc2cc1N	-1%	7.1µM*	-7%	?	-88%	-7%
COc1ccc(-c2cc(C(F)(F)F)nc(NCCc3ccccc3)n2)cc1	0%	-9%	-11%	3.2µM*	i	0%
O=C(C1=C(O)C(=O)N(c2ncccn2)C1c1ccc(Cl)c(Cl)c1)c1ccco1 (configuration not stated)	2%	2µM*	53%	-6%	i	3%
Cc1ccc(NC(=S)NCc2ccc(F)cc2)cc1	19%	10%	0%	?	i	3%
CC(C)c1ccc(Nc2n[nH]c(=S)s2)cc1	-8%	6.3µM*	-32%	23%	-2%	4%
CCOC(=O)C1=C(C)NC(C)=C(C(=O)OCC)C1c1sccc1C	4%	-1%	41%	7.9µM*	-34%	-4%
N#CC(=C(/N)Sc1ccccc1N)/C(C#N)=C(/N)Sc1ccccc1N	nt	?	nt	nt	nt	-3%
Cc1ccc(S(=O)(=O)NCC(C)O)cc1C (configuration not stated)	nt	21%	nt	nt	nt	nt

Screening data from PubChem BioAssay.
